Hits are enriched below; roughly 3.9% of the tested compounds scored in any of these assays.
Peg3 promoter: inhibitors of Peg3 promoter. HeLa PEG-Prom luciferase reporter, luminescence, overnight. inhibition, % at 20 µM. 360,000 compounds, 1.7% hits. AID 588405;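 active = inhibition of at least 50% at 20 µM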
CF NFkB inh: cystic fibrosis NF-kB activation inhibition; KKLEB NF-kB-GFP reporter, PAF-induced, GFP fluorescence overnight; inhibition, % at 5 µM; 360,000 compounds, 0.86% hits; AID 588850;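 active = at least 50% inhibition at 5 µM, scaled per plate between neutral and stimulator controls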;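 also: PAF is a Pseudomonas aeruginosa culture filtrate used as stimulus; plate controls were PAF-stimulated DMSO wells for no effect and unstimulated DMSO wells for full effect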
TROY signal inh: inhibitors of TROY-dependent NF-kB signaling. Q293 LMP1-TROYcd NF-kB luciferase reporter, 4 h. inhibition, % at 10 µM. 360,000 compounds, 0.98% hits. AID 1347056;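 active = compounds whose plate-normalised and pattern-corrected inhibition of the luciferase reporter signal at the single screening dose is 50% or more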
HIF-2a block: inhibitors of HIF-2a | 786-0 RCC cells HIF-2a reporter, luciferase luminescence, overnight | inhibition, % at 18.8 µM | 360,000 compounds, 0.72% hits | AID 624352;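 active = inhibition of the luminescence signal of 40% or more relative to plate controls, in a single-dose primary screen at 18.75 µM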
TWEAK-Fn14 inh: blocks TWEAK-Fn14 interaction in a reporter cell assay; TWEAK-stimulated Fn14 reporter cells, luciferase luminescence, 8 h; inhibition, % at 10 µM; 360,000 compounds, 2% hits; AID 1159606; in the data active = inhibition above about 50%
KKLEB cytotox: counter-screen for CF NF-kB inhibitors: cytotoxicity. KKLEB CF airway cells viability, ATPlite luminescence, overnight; hits give low values; cells stimulated with P. aeruginosa culture filtrate. activity change (cytotoxicity), % at 5 µM. 360,000 compounds, 0.36% hits. AID 602141;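 active = corrected activity change at or below -50% at 5 µM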
Mdm2 MdmX conf: confirmation of inhibitors of human Mdm2/MdmX interaction, set 2; SaOS-2 split-luciferase Mdm2/MdmX complementation, luminescence; inhibition, % at 8 µM; 740 compounds, 99% hits; shares compounds with HIF-2a block;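 active = mean inhibition of the luminescence signal across two replicates at or above 26 percent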
Target sequence (O15151 whole entry, looked up): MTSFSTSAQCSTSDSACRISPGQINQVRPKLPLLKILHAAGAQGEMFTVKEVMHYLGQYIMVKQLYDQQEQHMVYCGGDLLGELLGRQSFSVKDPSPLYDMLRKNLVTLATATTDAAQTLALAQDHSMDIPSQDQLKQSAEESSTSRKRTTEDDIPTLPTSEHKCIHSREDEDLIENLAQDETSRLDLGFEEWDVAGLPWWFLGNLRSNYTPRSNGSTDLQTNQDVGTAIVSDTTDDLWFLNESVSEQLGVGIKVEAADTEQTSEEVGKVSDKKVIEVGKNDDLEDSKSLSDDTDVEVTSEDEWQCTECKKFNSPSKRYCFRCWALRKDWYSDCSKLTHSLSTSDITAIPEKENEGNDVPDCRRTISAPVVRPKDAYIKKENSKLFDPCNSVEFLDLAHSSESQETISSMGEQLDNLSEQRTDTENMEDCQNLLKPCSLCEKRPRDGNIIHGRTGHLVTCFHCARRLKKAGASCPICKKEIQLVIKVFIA
Target sequence (Q00987 whole entry, looked up): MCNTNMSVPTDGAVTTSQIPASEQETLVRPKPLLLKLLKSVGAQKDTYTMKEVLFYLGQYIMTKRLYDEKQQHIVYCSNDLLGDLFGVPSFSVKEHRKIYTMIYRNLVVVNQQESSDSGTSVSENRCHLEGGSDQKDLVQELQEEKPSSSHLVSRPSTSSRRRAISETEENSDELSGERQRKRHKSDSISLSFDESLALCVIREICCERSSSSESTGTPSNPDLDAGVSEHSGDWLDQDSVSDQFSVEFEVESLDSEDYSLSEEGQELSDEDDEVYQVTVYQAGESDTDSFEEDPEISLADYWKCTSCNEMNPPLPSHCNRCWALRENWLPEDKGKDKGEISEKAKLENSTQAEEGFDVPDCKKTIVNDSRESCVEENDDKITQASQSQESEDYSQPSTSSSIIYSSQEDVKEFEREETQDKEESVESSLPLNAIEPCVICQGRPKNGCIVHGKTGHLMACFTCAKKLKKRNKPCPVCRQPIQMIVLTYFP
HIF-2a inh conf: confirmation of HIF-2a inhibitors; shares compounds with HIF-2a block; 786-0 RCC cells, HIF-2a luciferase reporter luminescence, overnight; inhibition, % at 18.8 µM; 1,800 compounds, 56% hits; AID 651580;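 active = mean inhibition across four replicates of at least 40 percent at the single tested concentration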
HIF-1a cs: counter-screen for HIF-2a inhibitors: HIF-1a inhibition in MiaPaCa-2 cells; MiaPaCa-2 HIF-1a luciferase reporter, desferoxamine, overnight; inhibition, % at 18.8 µM; 1,800 compounds, 72% hits; AID 651589; shares compounds with HIF-2a block;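 active = mean inhibition of the reporter signal across four replicates at the single tested dose of 50% or more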
* marks the source's active call; other numbers are inactive results; . = not tested or not shown.

SMILES | Peg3 promoter | CF NFkB inh | TROY signal inh | HIF-2a block | TWEAK-Fn14 inh | KKLEB cytotox | HIF-2a inh conf | HIF-1a cs | others
CC1CCC2(CC1)NC(=O)N(CC(=O)NC1CCCCC1C)C2=O (stereo unspecified) | -2 | -5 | 2 | 16 | 10 | 3 | . | .
CCOC(=O)CNC(=O)CSc1nnc(NC(=O)c2ccc(C)cc2)s1 | 36 | 7 | -1 | 45* | 68* | -18 | 65* | -12
O=C1C=CC(=C(c2ccc(O)cc2)c2ccc(O)cc2)C=C1 | 85* | 32 | 50 | 85* | 36 | 5 | 81* | 107*
O=[N+]([O-])c1ccc(Sc2ccncn2)c([N+](=O)[O-])c1 | 97* | 90* | 41 | 70* | 77* | -55* | 61* | 104*
COc1ccc(/C=N/N2C(=N)SCC2=O)cc1 | -107 | 9 | -27 | -202 | -18 | -4 | . | .
Cc1ccc(-c2cnn(-c3ccccc3)c2N)cc1 | -219 | -2 | -24 | -172 | 20 | -30 | . | .
CC(NC(=O)CN(c1cccc(C(F)(F)F)c1)S(=O)(=O)c1ccc(Cl)c([N+](=O)[O-])c1)c1ccccc1 (stereo unspecified) | 104* | -10 | 19 | 78* | 21 | 13 | 10 | 103*
CN1CCN(c2oc(-c3ccc([N+](=O)[O-])cc3)nc2C#N)CC1 | -5 | -13 | 2 | -3 | -6 | -2 | . | .
CN(CC(=O)N1CCCCCC1)S(=O)(=O)c1ccc(F)cc1 | -99 | -6 | -5 | -107 | -14 | 3 | . | .
CCOC(=O)CNC(=O)CSc1ncnc2c1cnn2-c1ccccc1 | 19 | 11 | -7 | 41* | 13 | 1 | 30 | -7
CCOC(=O)CCc1ccc(NC(=O)/C=C/c2ccc([N+](=O)[O-])o2)cc1 | 14 | 36 | -9 | 91* | 77* | -12 | 54* | 107*
N#Cc1sc2nccc(Nc3ccccc3)c2c1N | 23 | 81* | 30 | 17 | 80* | -14 | . | . | Mdm2 MdmX conf=91*
ON1C(c2ccccc2C(F)(F)F)N(O)[C@H]2CCCC[C@H]21 (stereo partly specified) | 6 | -5 | -6 | 12 | -1 | 12 | . | .
CCN(CC)CCOc1ccc2c(c1)C(=NO)c1cc(OCCN(CC)CC)ccc1-2 | 107* | 15 | -24 | 54* | -67 | -26 | 33 | 107*
CC(=O)Nc1ccc(C(=O)N2CCCC(c3cc(C(=O)NCc4cccnc4)no3)C2)cc1 (stereo unspecified) | -1 | 1 | 4 | 6 | -11 | 11 | . | .
CC1(C)Cc2c(sc(NC(=O)COc3cccc4ccccc34)c2C#N)C(C)(C)N1 | 90* | -29 | 1 | 49* | -52 | -22 | 6 | 53* | Mdm2 MdmX conf=103*
O=C(CCl)N=c1sccn1Cc1ccc(Cl)cc1Cl | 24 | 90* | 21 | 17 | 55* | -85* | . | . | Mdm2 MdmX conf=103*
Cc1ccc(N2Cc3ccccc3C2=S)cc1 | -270 | -7 | -25 | 84* | -19 | -4 | -218 | -74
CC1CCCN(CCC(=O)Nc2ccc(F)c(F)c2)C1 (stereo unspecified) | 6 | 5 | 6 | 12 | -3 | -7 | . | .
CN(Cc1ccccc1)C(=O)c1ccc(NC(=O)c2ccccc2)cc1 | 4 | 4 | -32 | -8 | -10 | -20 | . | .
CCCC(=O)NC(=S)Nc1cccc(NC(=O)c2ccccc2Cl)c1 | 0 | 11 | -15 | 3 | -14 | -6 | . | .
COc1cc(OC)cc(C(=O)NCCSc2c[nH]c3ccccc23)c1 | 19 | 8 | 16 | 13 | 3 | -4 | . | .
CS(=O)(=O)c1nc(-c2ccc(Br)cc2)cc(-c2ccccc2)c1C#N | 113* | 80* | 63* | 97* | 39 | -66* | 20 | 100* | Mdm2 MdmX conf=103*
Cc1[nH]n(-c2ccccc2)c(=O)c1/C=N/Nc1nncc(-c2ccccc2)n1 | 18 | 41 | 10 | -89 | -2 | -39 | . | . | Mdm2 MdmX conf=84*
COc1ccc(CCN2C(=NC(=O)CC(C)C)SC3CS(=O)(=O)CC32)cc1 (stereo unspecified) | 11 | 4 | -9 | 20 | -13 | -4 | . | .
SMILES | Peg3 promoter | CF NFkB inh | TROY signal inh | HIF-2a block | TWEAK-Fn14 inh | KKLEB cytotox | HIF-2a inh conf | HIF-1a cs | others
CCOc1ccc2nc(SCc3ccc(CC(=O)O)cc3)c(C#N)cc2c1 | 13 | 16 | 76* | 83* | 37 | -3 | 89* | 57*
O=c1nc(/C=C/c2cc([N+](=O)[O-])ccc2Cl)cc(C(F)(F)F)[nH]1 | 20 | -4 | 31 | 83* | -2 | 34 | 61* | 79*
COc1ccc(N2CCN(CC(=O)N3N=CCC3c3ccccc3)CC2)cc1 (stereo unspecified) | 12 | -11 | 6 | 8 | -19 | 1 | . | .
COCc1cc(C)nc(SCC(=O)NCC2CCCO2)c1C#N (stereo unspecified) | 7 | 14 | -12 | 6 | -11 | -1 | . | .
O=C(c1cc2cc(F)ccc2[nH]1)N1CCC(Cc2ccccc2)CC1 | -40 | 20 | -29 | -100 | -6 | -14 | . | .
CCc1cccc(CC)c1NC(=O)/C(C#N)=C/c1ccccc1C(F)(F)F | 107* | 69* | 42 | 92* | 83* | -56* | 97* | 102*
COCCNC(=S)N(CCc1c(C)[nH]c2ccc(C)cc12)Cc1cc(OC)c(OC)c(OC)c1 | 37 | 13 | 6 | 20 | -21 | -7 | . | .
O=C(COC(=O)C1Cc2ccccc2CN1C(=O)c1ccccc1)Nc1ccc(SC(F)F)cc1 (stereo unspecified) | 8 | 14 | 0 | 8 | 8 | 4 | . | .
Brc1ccc2nc(N3CCN(c4ccccc4)CC3)sc2c1 | -36 | -2 | -28 | -89 | -56 | 5 | . | .
C/C(=N\NC(=O)Cc1c(C)[nH][nH]c1=O)c1cccc(Br)c1 | 7 | -2 | 0 | 6 | -6 | -10 | . | .
Nc1cccc2cc(-c3ccccc3)oc12 | -325 | -10 | -58 | -219 | -6 | -4 | . | .
O=c1cc(C(Cl)(Cl)Cl)oc2c1ccc1ccccc12 | 106* | 6 | 49 | 35 | 56* | 8 | . | . | Mdm2 MdmX conf=103*
NS(=O)(=O)c1ccc(CCN2C(=O)/C(=C\c3ccc(Cl)cc3)SC2=S)cc1 | 83* | 0 | -2 | 42* | -46 | 11 | . | . | Mdm2 MdmX conf=103*
CCOC(=O)C(C)(C)N(Cc1ccc(C)cc1)S(=O)(=O)c1ccc(Cl)c([N+](=O)[O-])c1 | 105* | -2 | 30 | 61* | 60* | 6 | 23 | 105*

High-throughput results (PubChem)
